KDM5B inh = Primary screen for KDM5B Histone Demethylases FDH-coupled qHTS; KDM5B demethylase, FDH-coupled NADH fluorescence (FDH is formaldehyde dehydrogenase); Potency, µM (series often up to 57.7 µM), usual class: inhibitors; 220,000 compounds, 2.6% hits; AID 1347165, 2019; active means well fitted inhibition curve with a large enough effect; further: 0% is about no effect; nearly all actives have a fitted effect of over 70% in size
Target sequence (Q9UGL1 whole entry, looked up): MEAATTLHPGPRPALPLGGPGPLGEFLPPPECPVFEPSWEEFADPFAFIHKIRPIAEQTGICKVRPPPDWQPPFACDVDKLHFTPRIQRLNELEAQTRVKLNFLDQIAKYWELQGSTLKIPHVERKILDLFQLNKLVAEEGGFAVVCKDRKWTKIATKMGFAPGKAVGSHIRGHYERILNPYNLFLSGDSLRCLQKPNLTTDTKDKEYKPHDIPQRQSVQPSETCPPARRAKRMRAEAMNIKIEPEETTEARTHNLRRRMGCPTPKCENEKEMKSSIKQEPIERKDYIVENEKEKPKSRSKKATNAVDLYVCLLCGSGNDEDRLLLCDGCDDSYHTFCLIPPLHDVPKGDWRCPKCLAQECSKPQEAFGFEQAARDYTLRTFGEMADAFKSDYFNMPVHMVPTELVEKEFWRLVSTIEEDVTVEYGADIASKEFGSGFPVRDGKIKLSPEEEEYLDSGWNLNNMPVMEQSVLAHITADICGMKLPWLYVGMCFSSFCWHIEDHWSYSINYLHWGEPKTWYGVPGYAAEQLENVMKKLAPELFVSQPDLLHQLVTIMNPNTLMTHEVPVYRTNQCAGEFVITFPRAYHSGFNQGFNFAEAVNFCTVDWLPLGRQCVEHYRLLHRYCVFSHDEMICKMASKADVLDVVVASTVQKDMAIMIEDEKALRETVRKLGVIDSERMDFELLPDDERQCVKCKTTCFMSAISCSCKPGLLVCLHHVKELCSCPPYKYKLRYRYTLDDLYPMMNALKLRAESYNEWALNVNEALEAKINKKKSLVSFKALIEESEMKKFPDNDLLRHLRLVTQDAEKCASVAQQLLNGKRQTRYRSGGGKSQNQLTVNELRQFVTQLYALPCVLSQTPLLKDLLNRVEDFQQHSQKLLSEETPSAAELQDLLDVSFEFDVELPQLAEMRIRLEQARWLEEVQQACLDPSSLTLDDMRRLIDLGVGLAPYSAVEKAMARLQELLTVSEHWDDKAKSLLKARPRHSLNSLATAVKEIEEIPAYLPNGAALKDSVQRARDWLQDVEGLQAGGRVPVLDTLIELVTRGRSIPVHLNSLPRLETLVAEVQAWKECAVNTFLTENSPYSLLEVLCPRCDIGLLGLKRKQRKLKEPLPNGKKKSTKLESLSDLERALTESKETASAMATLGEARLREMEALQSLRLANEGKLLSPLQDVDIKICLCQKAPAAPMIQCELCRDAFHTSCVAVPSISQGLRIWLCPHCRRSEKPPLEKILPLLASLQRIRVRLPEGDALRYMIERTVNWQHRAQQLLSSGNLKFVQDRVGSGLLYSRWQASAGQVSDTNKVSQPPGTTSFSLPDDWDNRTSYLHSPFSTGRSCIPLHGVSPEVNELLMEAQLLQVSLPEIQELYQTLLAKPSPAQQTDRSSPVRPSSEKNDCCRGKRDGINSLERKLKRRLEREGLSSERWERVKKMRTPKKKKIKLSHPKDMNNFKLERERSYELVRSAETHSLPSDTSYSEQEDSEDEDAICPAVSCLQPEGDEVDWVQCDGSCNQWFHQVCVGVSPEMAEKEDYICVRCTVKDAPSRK
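KDM5BΔAP (200 nM final) in 50 mM HEPES pH 7.5, 0.01% Tween-20 was preincubated 10 min at RT with compound over a concentration range. Substrate mix (H3K4me3 12.5 µM, α-KG 25 µM, Fe²⁺, ascorbate, NAD⁺, FDH) was added, and NADH fluorescence change over 30 min gave dose-response curves.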
The depositor's hits bear a star. This is one part of a sample in which hits are shown more often than they occur. Potency means the concentration at half of the fitted maximal effect.

Screening CN1CCN(c2ccc(-c3cc4c(ccn4C)c(C(=O)NCCN4CCNC4=O)n3)cc2)CC1 returned KDM5B inh inactive.
Cc1cc(C)c(NC(=O)CCc2ccco2)c(Cl)c1 was read as KDM5B inh inactive.
For Cc1ccc(Cn2c(Sc3ccc(C)cc3)nc3c2c(=O)[nH]c(=O)n3C)cc1 the results were KDM5B inh inactive.
Screening CN1Cc2cccn2CC1CNC(=O)c1cccc(F)c1 (centres undefined) returned KDM5B inh 25.1µM*.
Screening O=C(CNc1nc(-c2ccccc2)nc2ccccc12)N1CCCC1 returned KDM5B inh inactive.
For Cc1noc2c(NCCN(C)C)cc(-c3ccc(F)cc3)nc12 the results were KDM5B inh inactive.
Screening O=C(N[C@H]1CCN2C(=O)c3cc(-c4ccc(Cl)cc4)ccc3NC(=O)[C@H]12)c1cccs1 returned KDM5B inh 31.6µM*.
For O=C(CSc1nnc2c(=O)n(-c3ccc(F)cc3)ccn12)N1CCN(c2ccc(F)cc2)CC1 the results were KDM5B inh inactive.
COc1ccc(NC(=O)N2CCC3(CC2)CC(OCC2CC2)CCO3)cc1 (centres undefined) was read as KDM5B inh inactive.
For COc1ccc(CC(=O)NCc2cccc(SC)c2)cc1 the results were KDM5B inh inactive.
`CCOC(=O)c1c(NC(=O)N2CCN(CC)CC2)sc(C)c1C` gave KDM5B inh inactive.
`CCCS(=O)(=O)N1CCC(c2noc(-c3cccnc3)n2)C1` (centres undefined) gave KDM5B inh inactive.
`Fc1ccc2nc([C@H]3CCN(Cc4ccc(F)c(F)c4)C3)[nH]c2c1` gave KDM5B inh inactive.
For COc1ccc(OC)c(CNCc2cccn2-c2nnc(N3CCOCC3)s2)c1 the results were KDM5B inh inactive.
Screening CCC(C)NC(=O)Cc1csc2nc(C)c(-c3cc(C)n(-c4ccc(C)cc4C)n3)c(=O)n12 (centres undefined) returned KDM5B inh 28.2µM*.
Screening COCCOc1ccc2c(n1)CCN(C(=O)c1cccc(C)c1)C2 returned KDM5B inh inactive.
`CC(C)CCNC(=O)c1cnc2c(c1)N(C(=O)Cc1ccc(C(C)C)cc1)CCC2` gave KDM5B inh inactive.
For C=CCNC(=O)c1cnn2c1CN(C(=O)c1cccnc1)CC2 the results were KDM5B inh inactive.
COc1ccc(NC(=O)c2cccs2)cn1 was read as KDM5B inh inactive.
For COc1ccc(C(=O)N2C3CCCC2CC(=O)C3)cc1 the results were KDM5B inh inactive.
For Cn1cc(CN2CCc3ccccc32)ccc1=O the results were KDM5B inh 10µM*.
COc1ccc(Nc2nc(N3CCN(c4ccccc4)CC3)c3cnn(C)c3n2)c(OC)c1 was read as KDM5B inh inactive.
O=C1Cc2c(-c3ccc(N4CCOCC4)cc3)n[nH]c2CN1CCc1ccncc1 was read as KDM5B inh 22.4µM*.
`Cn1ccnc1-c1ccc(N2CCC(CO)(CCOc3ccccc3)CC2)nn1` gave KDM5B inh 28.2µM*.
CC1(C)CCC(N)c2ccccc21 (centres undefined) was read as KDM5B inh inactive.
O=C(Nc1ccc(Cl)nc1)c1cc2cccnn2n1 was read as KDM5B inh 35.5µM*.
`Cc1ccc(C(=O)/C(=C/c2ccc(F)cc2)c2nc3ccccc3o2)cc1` gave KDM5B inh inactive.
CN1[C@@H](CCC(=O)N2CCC(O)CC2)CNC(=O)[C@@H]2[C@H]1CCN2Cc1ccc(O)cc1 was read as KDM5B inh inactive.
COc1ccc(/C(O)=C2\C(=O)C(=O)NC2c2ccc(Cl)cc2)cc1F (centres undefined) was read as KDM5B inh inactive.
`O=C(NCCc1ccc(Cl)cc1)c1nc(-c2ccsc2)c2ccccn12` gave KDM5B inh 22.4µM*.
COc1ccc(CCNC(=O)C2CC(=O)N(c3n[nH]c4ccccc34)C2)cc1OC (centres undefined) was read as KDM5B inh inactive.
For CN(C)C(=O)C1CCc2nnc(-c3ccc(Cl)nc3)n21 (centres undefined) the results were KDM5B inh inactive.
Screening COCCNC(=O)C(NC(=O)CC(C)C)C1CCN(C(=O)c2ccc3c(c2)OCO3)CC1 (centres undefined) returned KDM5B inh inactive.
`Cn1c(C(=O)N2CCC(N3CCCCC3)CC2)cc2c1CCN(Cc1cccc(F)c1)C2` gave KDM5B inh inactive.
Screening O=C(NCCN1CCCCC1)C1(CCO)CCN(c2ncccn2)C1 (centres undefined) returned KDM5B inh 25.1µM*.
For CC(=O)Nc1ccc(NC(=O)COC(=O)c2c(-c3ccccc3)noc2C)cc1 the results were KDM5B inh inactive.
`COc1ccc(C(=O)N2CCc3nc(C)nc(-c4ccc(Cl)cc4)c3CC2)cc1` gave KDM5B inh inactive.
Cc1cc(C(=O)N2CCCC(CCc3c(F)cccc3F)C2)nc(C)n1 (centres undefined) was read as KDM5B inh inactive.
Screening Cc1ccc2ncc(C(=O)N3CCN(c4ccccc4F)CC3)c(=O)n2c1 returned KDM5B inh inactive.
For CN1CCC(NC(=O)C(C)(C)Oc2nn(CCOc3ccccc3)c3ccccc23)CC1 the results were KDM5B inh inactive.
For COc1ccc2nc(C)c(C(=O)Nc3cccc(C)n3)cc2c1 the results were KDM5B inh inactive.
For COc1ccc(OCCN(C)C(=O)c2cn(C)c3ccccc23)cc1 the results were KDM5B inh inactive.
For O=C(CCc1nnn2c1CN(C(=O)NCCc1ccccc1)CC2)N1CCCC1 the results were KDM5B inh inactive.
Screening CN(C(=O)c1ccc(NC(=O)C2CCCCC2)cc1)c1ccccc1 returned KDM5B inh inactive.
CCN(CC)c1cc(C)nc(NCc2ccccc2)n1 was read as KDM5B inh inactive.
For CC(C)(C)c1cc(SCc2ccc(C#N)cc2)cc(C(C)(C)C)c1O the results were KDM5B inh inactive.
NC(=S)NCc1ccccc1Cl was read as KDM5B inh inactive.
Cc1noc(C)c1-c1ccc2c(n1)CN(Cc1ccc(C(F)(F)F)cc1)C(=O)CO2 was read as KDM5B inh inactive.
Screening CC[C@@]1(O)CCN(C(=O)c2cccc(-c3cccc(OC)c3)c2)C[C@H]1O returned KDM5B inh inactive.
CCCn1c(Sc2ccc(C)cc2)nc2c1c(=O)[nH]c(=O)n2C was read as KDM5B inh inactive.
`COCCCNc1cc(Cl)nc2ccnn12` gave KDM5B inh inactive.
`Cc1ccc(OCCN(C)C(=O)c2cc(=O)[nH]c3ccccc23)cc1` gave KDM5B inh inactive.
O=C(NCCc1csc(-c2cnccn2)n1)C1CC2(CCNCC2)CN1 (centres undefined) was read as KDM5B inh 28.2µM*.
For Nc1ncccc1CNC(=O)[C@H]1CCC[C@H](O)C1 the results were KDM5B inh 25.1µM*.
